Test in all cases: HT-SELEX; high values mean tight binding
Conditions in all cases: protein: recombinant; vector His6-GST; dsDNA, one strand shown

The target of one test is T1, SALL4 ZFC4 WT (HT-SELEX) (Mus musculus, UniProt Q8BX22 870-940).
T1 sequence: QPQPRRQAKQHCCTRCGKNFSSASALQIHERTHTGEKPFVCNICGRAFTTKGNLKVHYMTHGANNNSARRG
An outline of the steps: (§1)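 DNA from a random library (1.5 µg in the first cycle, 200 ng afterwards) was incubated with purified recombinant mouse SALL4 zinc finger cluster 4, residues 870–940 (1 µg), for 10 min at room temperature in 100 µl buffer: 10 mM Tris–HCl pH 7.5, 50 mM NaCl, poly(dI-dC), DTT. Bound complexes were pulled down on Ni2+ beads, washed and PCR-amplified, and the selection was repeated for up to 6 cycles in triplicate. MiSeq reads were scanned for 6-mers, and binding signal is each canonical k-mer's read fraction as fold change over the initial random library.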

Test [1] concerns the target T2, SALL4 ZFC4 R900W (HT-SELEX) (Mus musculus, UniProt Q8BX22 870-940, R900W).
T2 sequence: T1 sequence with R31W
The method, boiled down: as §1

The target of test [2] is T3, SALL4 ZFC4 G921D (HT-SELEX) (Mus musculus, UniProt Q8BX22 870-940, G921D).
T3 sequence: T1 sequence with G52D
An outline of the steps:
as §1

Numbering of substitutions follows the chain as printed.

As for GTCTGA, the binding signal in the test with SALL4 ZFC4 WT (HT-SELEX) is 0.754 ± 0.0534 fold-change vs cycle 0; in test [1], 0.884 ± 0.0322 fold-change vs cycle 0; in test [2], 0.945 ± 0.0454 fold-change vs cycle 0.

In the case of AGCTGA, the results for the binding signal (with SALL4 ZFC4 WT (HT-SELEX); in test [1]; in test [2]) were 0.687 ± 0.028 fold-change vs cycle 0, 0.802 ± 0.0342 fold-change vs cycle 0 and 0.882 ± 0.0146 fold-change vs cycle 0, respectively.

With ACGGAT, the values for the binding signal (with SALL4 ZFC4 WT (HT-SELEX); in test [1]; in test [2]) were 0.764 ± 0.0238 fold-change vs cycle 0, 0.855 ± 0.00544 fold-change vs cycle 0 and 0.887 ± 0.0254 fold-change vs cycle 0, respectively.

For the sequence ATTCAA, the binding signal worked out at 1.94 ± 0.125 fold-change vs cycle 0 with SALL4 ZFC4 WT (HT-SELEX), 1.97 ± 0.115 fold-change vs cycle 0 in test [1] and 1.79 ± 0.158 fold-change vs cycle 0 in test [2].

For ACCAGG, the figures for the binding signal (with SALL4 ZFC4 WT (HT-SELEX); in test [1]; in test [2]) were 0.477 ± 0.0177 fold-change vs cycle 0, 0.564 ± 0.0161 fold-change vs cycle 0 and 0.658 ± 0.055 fold-change vs cycle 0, respectively.

Take CTGTCA: the binding signal in the test with SALL4 ZFC4 WT (HT-SELEX) amounted to 0.753 ± 0.03 fold-change vs cycle 0; in test [1] it was 0.862 ± 0.0445 fold-change vs cycle 0; in test [2], 0.932 ± 0.0438 fold-change vs cycle 0.

For ATGCAG, the binding signal turned out to be 0.674 ± 0.0311 fold-change vs cycle 0 with SALL4 ZFC4 WT (HT-SELEX), 0.754 ± 0.0134 fold-change vs cycle 0 in test [1] and 0.818 ± 0.0231 fold-change vs cycle 0 in test [2].

TCAACA: the binding signal was 1.19 ± 0.0385 fold-change vs cycle 0 in the test with SALL4 ZFC4 WT (HT-SELEX), 1.35 ± 0.0647 fold-change vs cycle 0 in test [1] and 1.3 ± 0.0976 fold-change vs cycle 0 in test [2].

On to ACACCA, for which the binding signal is 0.735 ± 0.0297 fold-change vs cycle 0 in the test with SALL4 ZFC4 WT (HT-SELEX), 0.841 ± 0.0318 fold-change vs cycle 0 in test [1] and 0.903 ± 0.0271 fold-change vs cycle 0 in test [2].

For the sequence GCAAAC, the figures for the binding signal (in the test with SALL4 ZFC4 WT (HT-SELEX); in test [1]; in test [2]) were 0.54 ± 0.031 fold-change vs cycle 0, 0.598 ± 0.00737 fold-change vs cycle 0 and 0.718 ± 0.0549 fold-change vs cycle 0, respectively.

For GGTGGA, the results for the binding signal (with SALL4 ZFC4 WT (HT-SELEX); in test [1]; in test [2]) were 0.462 ± 0.0279 fold-change vs cycle 0, 0.536 ± 0.0251 fold-change vs cycle 0 and 0.619 ± 0.0493 fold-change vs cycle 0, respectively.

In the case of AGAGAC, the binding signal with SALL4 ZFC4 WT (HT-SELEX) was determined as 0.8 ± 0.0496 fold-change vs cycle 0; in test [1] it was 0.927 ± 0.0137 fold-change vs cycle 0; in test [2], 0.985 ± 0.0357 fold-change vs cycle 0.

Regarding ATTGAG, the binding signal in the test with SALL4 ZFC4 WT (HT-SELEX) was determined as 1.27 ± 0.0638 fold-change vs cycle 0; in test [1], 1.38 ± 0.0358 fold-change vs cycle 0; in test [2], 1.36 ± 0.122 fold-change vs cycle 0.

For the sequence AGAAGC, the values for the binding signal (in the test with SALL4 ZFC4 WT (HT-SELEX); in test [1]; in test [2]) were 0.652 ± 0.0323 fold-change vs cycle 0, 0.745 ± 0.0224 fold-change vs cycle 0 and 0.845 ± 0.0201 fold-change vs cycle 0, respectively.

Take CATATC: the binding signal with SALL4 ZFC4 WT (HT-SELEX) is 1.68 ± 0.148 fold-change vs cycle 0; in test [1] it was 1.44 ± 0.0706 fold-change vs cycle 0; in test [2], 1.39 ± 0.0818 fold-change vs cycle 0.

Turning to CATCCG, the binding signal with SALL4 ZFC4 WT (HT-SELEX) turned out to be 0.395 ± 0.00447 fold-change vs cycle 0; in test [1], 0.448 ± 0.0185 fold-change vs cycle 0; in test [2] it was 0.567 ± 0.0534 fold-change vs cycle 0.

Consider GTTGCA, for which the binding signal in the test with SALL4 ZFC4 WT (HT-SELEX) stood at 0.582 ± 0.0571 fold-change vs cycle 0; in test [1] it was 0.661 ± 0.0273 fold-change vs cycle 0; in test [2], 0.75 ± 0.0252 fold-change vs cycle 0.

For the sequence AGACCG, the binding signal with SALL4 ZFC4 WT (HT-SELEX) was determined as 0.32 ± 0.0198 fold-change vs cycle 0; in test [1], 0.393 ± 0.0317 fold-change vs cycle 0; in test [2], 0.525 ± 0.0509 fold-change vs cycle 0.

For TACCGA, the binding signal stood at 0.689 ± 0.0125 fold-change vs cycle 0 with SALL4 ZFC4 WT (HT-SELEX), 0.749 ± 0.0345 fold-change vs cycle 0 in test [1] and 0.837 ± 0.0299 fold-change vs cycle 0 in test [2].

For the sequence AATTTG, the binding signal in the test with SALL4 ZFC4 WT (HT-SELEX) worked out at 1.6 ± 0.112 fold-change vs cycle 0; in test [1] it was 1.56 ± 0.101 fold-change vs cycle 0; in test [2] it was 1.51 ± 0.0903 fold-change vs cycle 0.

Take CAATCA: the binding signal is 1.31 ± 0.0592 fold-change vs cycle 0 with SALL4 ZFC4 WT (HT-SELEX), 1.41 ± 0.0553 fold-change vs cycle 0 in test [1] and 1.4 ± 0.0622 fold-change vs cycle 0 in test [2].

As for CTTTTC, the binding signal in the test with SALL4 ZFC4 WT (HT-SELEX) worked out at 1.14 ± 0.0195 fold-change vs cycle 0; in test [1], 1.29 ± 0.0412 fold-change vs cycle 0; in test [2], 1.218 ± 0.00999 fold-change vs cycle 0.

In the case of AACCGT, the binding signal was 0.674 ± 0.0289 fold-change vs cycle 0 with SALL4 ZFC4 WT (HT-SELEX), 0.776 ± 0.0238 fold-change vs cycle 0 in test [1] and 0.826 ± 0.0315 fold-change vs cycle 0 in test [2].

For the sequence CTTCCA, the binding signal in the test with SALL4 ZFC4 WT (HT-SELEX) was found to be 0.834 ± 0.0174 fold-change vs cycle 0; in test [1], 0.975 ± 0.0211 fold-change vs cycle 0; in test [2] it was 1.02 ± 0.0304 fold-change vs cycle 0.

On to ACACAG, for which the figures for the binding signal (in the test with SALL4 ZFC4 WT (HT-SELEX); in test [1]; in test [2]) were 0.726 ± 0.03 fold-change vs cycle 0, 0.835 ± 0.00993 fold-change vs cycle 0 and 0.877 ± 0.04 fold-change vs cycle 0, respectively.

Consider GGGTAC, for which the binding signal with SALL4 ZFC4 WT (HT-SELEX) was found to be 0.482 ± 0.0239 fold-change vs cycle 0; in test [1], 0.556 ± 0.011 fold-change vs cycle 0; in test [2], 0.641 ± 0.0594 fold-change vs cycle 0.

Take CACTAC: the binding signal with SALL4 ZFC4 WT (HT-SELEX) turned out to be 0.801 ± 0.0178 fold-change vs cycle 0; in test [1], 0.9075 ± 0.0089 fold-change vs cycle 0; in test [2] it was 0.938 ± 0.0237 fold-change vs cycle 0.

As for GGCTAC, the binding signal with SALL4 ZFC4 WT (HT-SELEX) worked out at 0.316 ± 0.0371 fold-change vs cycle 0; in test [1] it was 0.356 ± 0.0124 fold-change vs cycle 0; in test [2] it was 0.493 ± 0.0659 fold-change vs cycle 0.

Take ATCCAG: the binding signal with SALL4 ZFC4 WT (HT-SELEX) was found to be 0.851 ± 0.0326 fold-change vs cycle 0; in test [1], 0.955 ± 0.027 fold-change vs cycle 0; in test [2] it was 0.988 ± 0.0337 fold-change vs cycle 0.

As to GGACAA, the binding signal with SALL4 ZFC4 WT (HT-SELEX) came to 0.637 ± 0.0222 fold-change vs cycle 0; in test [1] it was 0.742 ± 0.00957 fold-change vs cycle 0; in test [2], 0.828 ± 0.043 fold-change vs cycle 0.

As to ATACAC, the binding signal came out at 1.31 ± 0.0559 fold-change vs cycle 0 in the test with SALL4 ZFC4 WT (HT-SELEX), 1.36 ± 0.0547 fold-change vs cycle 0 in test [1] and 1.35 ± 0.0583 fold-change vs cycle 0 in test [2].

Consider AAAGCC, for which the binding signal in the test with SALL4 ZFC4 WT (HT-SELEX) was 0.465 ± 0.0355 fold-change vs cycle 0; in test [1] it was 0.543 ± 0.0413 fold-change vs cycle 0; in test [2], 0.65 ± 0.0602 fold-change vs cycle 0.

With GGCATA, the binding signal with SALL4 ZFC4 WT (HT-SELEX) was determined as 0.502 ± 0.0157 fold-change vs cycle 0; in test [1], 0.562 ± 0.025 fold-change vs cycle 0; in test [2], 0.668 ± 0.0401 fold-change vs cycle 0.

Consider TTATAA, for which the binding signal worked out at 4.21 ± 0.59 fold-change vs cycle 0 with SALL4 ZFC4 WT (HT-SELEX), 2.77 ± 0.289 fold-change vs cycle 0 in test [1] and 2.3 ± 0.394 fold-change vs cycle 0 in test [2].

As to AATCCA, the binding signal with SALL4 ZFC4 WT (HT-SELEX) is 1.41 ± 0.0345 fold-change vs cycle 0; in test [1] it was 1.44 ± 0.0422 fold-change vs cycle 0; in test [2] it was 1.37 ± 0.0637 fold-change vs cycle 0.

Turning to ACATCC, the binding signal in the test with SALL4 ZFC4 WT (HT-SELEX) was determined as 0.877 ± 0.0368 fold-change vs cycle 0; in test [1], 0.969 ± 0.0252 fold-change vs cycle 0; in test [2], 0.991 ± 0.0197 fold-change vs cycle 0.

ATCAAA: the binding signal stood at 1.96 ± 0.105 fold-change vs cycle 0 with SALL4 ZFC4 WT (HT-SELEX), 1.83 ± 0.114 fold-change vs cycle 0 in test [1] and 1.69 ± 0.154 fold-change vs cycle 0 in test [2].

In the case of ACAATG, the figures for the binding signal (with SALL4 ZFC4 WT (HT-SELEX); in test [1]; in test [2]) were 1.23 ± 0.0338 fold-change vs cycle 0, 1.34 ± 0.0389 fold-change vs cycle 0 and 1.32 ± 0.0407 fold-change vs cycle 0, respectively.

AAGTCG: the figures for the binding signal (in the test with SALL4 ZFC4 WT (HT-SELEX); in test [1]; in test [2]) were 0.537 ± 0.0353 fold-change vs cycle 0, 0.634 ± 0.0134 fold-change vs cycle 0 and 0.747 ± 0.0488 fold-change vs cycle 0, respectively.

Regarding GTCGTA, the binding signal with SALL4 ZFC4 WT (HT-SELEX) stood at 0.571 ± 0.0216 fold-change vs cycle 0; in test [1], 0.663 ± 0.0204 fold-change vs cycle 0; in test [2], 0.752 ± 0.0439 fold-change vs cycle 0.

Take GCAATA: the binding signal with SALL4 ZFC4 WT (HT-SELEX) came out at 1.12 ± 0.0362 fold-change vs cycle 0; in test [1], 1.04 ± 0.028 fold-change vs cycle 0; in test [2], 1.11 ± 0.028 fold-change vs cycle 0.

On to TCTACA, for which the binding signal amounted to 1.24 ± 0.0179 fold-change vs cycle 0 with SALL4 ZFC4 WT (HT-SELEX), 1.33 ± 0.0358 fold-change vs cycle 0 in test [1] and 1.29 ± 0.0644 fold-change vs cycle 0 in test [2].
